Assay outcomes as filed in PubChem.
D2 PAM-1: positive allosteric modulators of human D2 dopamine receptor | HEK293 T-REx D2, calcium flux, EC20 dopamine potentiation | actives 0.34% (n = 340,000) | AID 485347 | potentiation, % at 10 µM;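 active means potentiation over 3 SD above the plate norm, cut at about 30% in these data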; further: 0% is about no effect
Target sequence (P14416 whole entry, looked up): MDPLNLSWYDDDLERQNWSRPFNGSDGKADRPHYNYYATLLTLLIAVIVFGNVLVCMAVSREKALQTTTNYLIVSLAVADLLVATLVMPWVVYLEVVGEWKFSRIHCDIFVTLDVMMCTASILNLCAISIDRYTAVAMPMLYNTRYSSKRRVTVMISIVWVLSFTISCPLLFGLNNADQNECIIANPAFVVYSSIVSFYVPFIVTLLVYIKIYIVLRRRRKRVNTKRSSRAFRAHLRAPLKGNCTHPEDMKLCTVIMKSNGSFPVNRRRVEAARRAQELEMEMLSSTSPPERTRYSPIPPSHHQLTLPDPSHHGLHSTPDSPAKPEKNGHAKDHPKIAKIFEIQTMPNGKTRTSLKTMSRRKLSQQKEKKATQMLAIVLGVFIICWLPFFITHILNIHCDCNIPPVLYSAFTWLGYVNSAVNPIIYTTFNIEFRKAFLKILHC
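Tetracycline-induced HEK293 T-REx cells force-coupled to calcium signalling expressed D2; compounds were pin-added after a 10 s baseline, read kinetically 180 s, then an EC20 dopamine challenge followed with a further 180 s calcium read.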
D2 antagonist: antagonizes the human D2 dopamine receptor; HEK293 TREx D2 cells, calcium flux, dopamine EC80; inhibition, % at 10 µM; actives 2% (n = 340,000); AID 485344; in the data active means inhibition above about 30%; inactive means below that, where a call was filed; further: 0% is about no effect
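Antagonism is scored as inhibition of an EC80 dopamine-evoked calcium signal in a force-coupled, tetracycline-inducible HEK293 T-REx D2 line, with compound present 180 s before agonist.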
D2 ag-1: activates the human D2 dopamine receptor | P14416 | DiscoveRx PathHunter D2 beta-arrestin, luminescence, 90 min; 100% = 57 uM dopamine signal | activation, % (concentration not given with the values) | actives 0.084% (n = 360,000) | AID 624465; in the data active means activation above about 40%
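Agonist mode: compounds alone added to overnight-plated D2 PathHunter cells for 90 min at 37 C, with 57 uM final dopamine (EC100) defining full response. Beta-arrestin recruitment detected by chemiluminescent reagent, read after 1 h at ambient temperature.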
D2 ag-2: activates the human D2 dopamine receptor; HEK293 T-REx D2 cells, calcium flux agonist mode; P14416; actives 0.53% (n = 340,000); activation, % at 2 µM;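 active means activation over 3 SD above normal in the single-dose calcium agonist read, cut at about 30% in these data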; further: 0% is about no effect
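HEK293 Trex D2 cells, tetracycline-induced, o/n 30 C 5% CO2; no-wash Ca dye, RT 30–90 min; 10-cycle baseline, 23 nl cpd added, kinetic Ca read 180 s; agonist hits = positive Ca response.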
D2 PAM-2: potentiates the human D2 dopamine receptor allosterically. P14416. DiscoveRx D2 beta-arrestin cells, luminescence, 90 min; 100% = 57 uM dopamine signal. potentiation, % (concentration not given with the values). actives 0.23% (n = 360,000). AID 624464; in the data active means potentiation above about 50%
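PathHunter beta-arrestin assay in DiscoveRx D2 cells. Compounds were added with an EC20 of dopamine (50 nM final) for 90 min at 37 deg C. Luminescence was read 1 h after detection reagent, with 57 uM dopamine as the EC100 control.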
Active calls of the source: *. This is a sample that favours compounds with a hit; in the whole collection about 2.4% have one here.

`Cc1cc(C)cc(NC(=O)c2sc3nc[nH]c(=O)c3c2C)c1` gave D2 PAM-1 -4.2.
For Cc1ccc(NC(=O)CN2C(=O)c3ccccc3S2(=O)=O)cc1C the results were D2 PAM-1 -2.8, D2 antagonist -2.5, D2 ag-1 -3.0, D2 ag-2 -0.4 and D2 PAM-2 -4.6.
N/C(Cc1ccc(Cl)c(Cl)c1)=N\OC(=O)c1ccc(Br)o1 was read as D2 PAM-1 -10.7, D2 antagonist 1.5, D2 ag-1 inconclusive, D2 ag-2 1.0 and D2 PAM-2 60.1*.
Screening CCC(C)C(NC(=O)C1CCC(=O)N1C(=O)OCc1ccccc1)C(=O)NC(Cc1ccccc1)C(N)=O (stereo not given) returned D2 antagonist -20.2, D2 ag-1 4.9, D2 ag-2 1.6 and D2 PAM-2 2.4.
Screening O=C(COc1ccc2c(c1)OCO2)Nc1ccc2c(c1)oc1ccccc12 returned D2 PAM-1 -5.5, D2 antagonist 37.0*, D2 ag-1 1.6, D2 ag-2 0.0 and D2 PAM-2 8.9.
COc1cc(CNC2CCCC2)c(Br)cc1OC1CCCC1 was read as D2 PAM-1 -19.5, D2 antagonist -3.2, D2 ag-1 -17.8, D2 ag-2 1.3 and D2 PAM-2 -20.7.
Screening COc1ccc(C2c3cc(OC)c(OC)cc3CC(=O)N2c2ccc(C)cc2)cc1 (stereo not given) returned D2 PAM-1 1.6 and D2 ag-2 2.3.
For Cc1ccc(NC(=O)CCC(=O)N2CCSc3ccccc32)cc1Cl the results were D2 ag-2 0.3.
For CC(=O)N1c2ccc(S(=O)(=O)Nc3ccc(Cl)cc3C)cc2CC1C (stereo not given) the results were D2 PAM-1 -1.4 and D2 ag-2 -0.4.
Cc1ccccc1OCc1nc(-c2ccc(NC(=O)c3ccco3)cc2)no1 was read as D2 PAM-1 42.6*, D2 antagonist -31.4, D2 ag-1 7.1, D2 ag-2 -1.5 and D2 PAM-2 6.3.
Cc1c(Nc2nc(-c3ccccc3)cs2)c(=O)n(-c2ccccc2)n1C was read as D2 PAM-1 -2.7, D2 antagonist 12.3, D2 ag-1 -0.8, D2 ag-2 0.1 and D2 PAM-2 -16.5.
Screening COc1ccc(NC(=O)CCc2nnc3ccc(N4CCC(C)CC4)nn23)cc1 returned D2 PAM-1 -2.9, D2 antagonist -6.4, D2 ag-1 -0.8, D2 ag-2 0.7 and D2 PAM-2 -4.0.
`OC[C@@H]1CN(Cc2ccncc2)C[C@H](n2cnc3c(N4CCCC4)ncnc32)O1` gave D2 ag-1 -2.3 and D2 PAM-2 -1.3.
CCOc1ccc(OCC)c(Nc2nc3ccc(C(=O)c4ccccc4)cc3n3cnnc23)c1 was read as D2 PAM-1 1.6 and D2 ag-2 -0.9.
CC(C)CNc1oc(-c2ccco2)nc1C#N was read as D2 PAM-1 35.8*, D2 antagonist 6.4, D2 ag-1 -3.2, D2 ag-2 -1.5 and D2 PAM-2 -25.5.
CCOc1ccccc1NC(=O)CSc1nccn1Cc1ccc(F)cc1 was read as D2 PAM-1 7.1 and D2 ag-2 -1.3.
CCOC(=O)C1(CCOc2ccccc2)CCN(Cc2ccc(C)o2)CC1 was read as D2 PAM-1 -17.4, D2 antagonist 42.2*, D2 ag-1 -0.9, D2 ag-2 -1.3 and D2 PAM-2 -19.2.
`CCCN(CC(=O)Nc1ccccc1C)C(=O)c1ccc(S(=O)(=O)N2CCCC2)cc1` gave D2 PAM-1 -4.6, D2 antagonist 30.4*, D2 ag-1 0.8, D2 ag-2 0.7 and D2 PAM-2 -0.7.
`O=c1cc(-c2ccc(F)cc2)nc(SCc2nc(-c3cccc(Cl)c3)no2)[nH]1` gave D2 PAM-1 -10.2 and D2 ag-2 -0.1.
`CC(=O)Oc1cccc(N2C(=O)c3cccc4c([N+](=O)[O-])ccc(c34)C2=O)c1` gave D2 PAM-1 -2.4, D2 antagonist 3.9, D2 ag-1 41.0*, D2 ag-2 1.9 and D2 PAM-2 106.9*.
`CC1CCC(N2CC(=O)N(C3CCCCC3)C(c3ccc(F)cc3)C2=O)CC1` (stereo not given) gave D2 PAM-1 -2.7 and D2 ag-2 -0.8.
Screening COc1ccccc1N1CCN(C(=O)c2cc3c(s2)CCCCC3)CC1 returned D2 ag-1 2.6 and D2 PAM-2 4.4.
Screening CCNc1ccc2noc3c2c1C(=O)c1ccccc1-3 returned D2 ag-1 10.7 and D2 PAM-2 70.3*.
`C=CCC(=O)N(CC)CC1CCCN(CCc2cccc(F)c2)C1` (stereo not given) gave D2 PAM-1 -16.9, D2 antagonist 49.5*, D2 ag-1 -2.1, D2 ag-2 0.0 and D2 PAM-2 -1.3.
`CCc1cc2c(SCC(=O)c3cccs3)ncnc2s1` gave D2 PAM-1 0.2, D2 antagonist 33.5*, D2 ag-1 -3.5, D2 ag-2 0.1 and D2 PAM-2 -17.2.
`Oc1ccccc1N1CCN(C(c2ccccc2)c2ccccc2)CC1` gave D2 PAM-1 -1.6, D2 antagonist 30.3*, D2 ag-1 -4.5, D2 ag-2 -0.2 and D2 PAM-2 -3.1.
N#Cc1ccccc1NC(=O)C(=O)NCCc1csc(-c2ccc(C(F)(F)F)cc2)n1 was read as D2 PAM-1 -5.8 and D2 ag-2 1.0.
Screening Cc1oc(-c2cccc(Br)c2)nc1CSc1nc2ncccc2[nH]1 returned D2 PAM-1 -4.4 and D2 ag-2 -0.3.
For O=C(CCN1CCN(C/C=C/c2ccccc2)CC1)Nc1ccccc1F the results were D2 PAM-1 -2.0, D2 antagonist -15.1, D2 ag-1 2.6, D2 ag-2 3.5 and D2 PAM-2 -15.2.
For COC(=O)Cn1c(CN2CCN(c3ccc(F)cc3)CC2)nc2c1c(=O)n(C)c(=O)n2C the results were D2 PAM-1 -29.7, D2 antagonist 30.4*, D2 ag-1 -2.2, D2 ag-2 0.3 and D2 PAM-2 -7.3.
Screening CC(NCc1ccc2c(c1)OCO2)C(=O)N1CCc2ccccc21 (stereo not given) returned D2 PAM-1 -27.0, D2 antagonist 43.6*, D2 ag-1 -7.1, D2 ag-2 -1.2 and D2 PAM-2 -39.5.
For Cc1cccc(N(C)S(=O)(=O)c2ccc3c(c2)C(C)(C)C(=O)N3C)c1 the results were D2 PAM-1 2.7, D2 antagonist 40.9*, D2 ag-1 3.6, D2 ag-2 -0.5 and D2 PAM-2 -1.0.
Screening COc1ccc(CNc2nc(NCc3ccc(OC)cc3)c3[nH]cnc3n2)cc1 returned D2 PAM-1 3.5, D2 antagonist 41.6*, D2 ag-1 6.0, D2 ag-2 0.0 and D2 PAM-2 17.6.
